From PubChem BioAssay (NCATS)
“And” between values parts separate entries of the source, which are not always exact repeats. Equal entries are not always repeated. Unmarked numbers belong to inactive results. Inconclusive results are not listed. Where a call stands in place of a potency, no number is given. The source made the active and inactive calls. Unless noted, the call rests on the fitted dose curve; in most records, active means well fitted curve in the direction sought with a large enough effect; inconclusive means small, poorly fitted or top-dose-only effect, or another doubt; inactive means no such curve, though single readings can be large; an effect the other way counts as inactive or inconclusive.

How the values were obtained:
[1] = qHTS Assay for Identification of Small Molecule Antagonists for NFkB Signaling Pathway (AID 895; active means well fitted inhibition curve with a large enough effect in the signal ratio, with a control signal flat, not every such curve was filed as active; the % refers to the signal ratio; further: potency means the concentration at half of the fitted maximal effect); details: NFkB beta-lactamase reporter cells, FRET ratio 460/530, stimulated with 10 pM TNF alpha; series mostly up to 38.3 µM
In short: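 ME-180 NFkB-bla cells (beta-lactamase under NFkB response element), plated overnight, treated with compound then 10 pM TNF alpha (about EC50) for 5 hrs at 37 C. LiveBLAzer FRET read at 460/530 nm emission, 405 nm excitation.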

[2] = qHTS Assay for Identification of Small Molecule Agonists for Hypoxia Response Element Signaling Pathway (AID 914; active means well fitted activation curve with a large enough effect in the signal ratio, with a control signal flat, not every such curve was filed as active; the % refers to the signal ratio); details: ME-180 (cervical carcinoma) HRE-bla reporter, beta-lactamase ratio, CoCl2, 17 h; activation: active compounds read high
In short: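 HRE-bla ME-180 assay for agonist-like enhancement of an EC50 CoCl2 stimulus: 17 h at 37 degrees Celsius, CCF4 for 2.5 h, ratiometric 460/530 nm signal converted to %Activity and fitted to AC50.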

[3] = molecular target: Muscarinic acetylcholine receptor M1 (Rattus norvegicus) (UniProt P08482); assay: qHTS Assay for Antagonists of Acetylcholine Muscarinic M1 Receptor: Kinetic Measurement of Intracellular Calcium Response (AID 943); details: M1-expressing cells, kinetic intracellular calcium fluorescence; series mostly up to 35.3 µM; further: nearly all actives have a fitted effect of over 75% in size; further: potency means the concentration at half of the fitted maximal effect
In short: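 CHO cells stably expressing rat M1 were loaded with no-wash Fluo-4 dye for 1 h at 37C, pre-incubated 10 min with compound, then challenged with EC80 carbachol (100 nM final); kinetic calcium read 4 min, peak/basal ratio.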

[4] = molecular target: Pyruvate kinase (Leishmania mexicana) (UniProt Q27686); assay: qHTS Validation Assay for Activators of Leishmania Mexicana Pyruvate Kinase (AID 959); details: purified L. mexicana pyruvate kinase, enzyme activity
In short: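 Eight-point qHTS titrations; enzyme 0.2 nM LmPYK (E451W mutant); substrates 0.5 mM PEP, 0.1 mM ADP; 7 mM MgCl2; 1 h room temperature; PKLight luminescence normalized to neutral control.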

[5] = tested on: 7G8; assay: qHTS profiling for inhibitors of Plasmodium falciparum proliferation (AID 504749); further: nearly all actives have a fitted effect of over 60% in size; further: potency means the concentration at half of the fitted maximal effect; details: P. falciparum in erythrocytes, SYBR Green DNA, 72 h; series mostly up to 12.8 µM
In short: (§1)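 Readout was DNA-dye fluorescence from lysed cultures, ex 485/em 535 nm. Parasitized red cells had grown 72 h with compound; data scaled between 0.29 uM artemisinin and DMSO wells and corrected using vehicle-only plates.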

[6] = tested on: CP297; assay: as above; details: P. falciparum in erythrocytes, SYBR Green DNA, 72 h; series mostly up to 12.8 µM
In short: as §1

[7] = tested on: DFO2036; assay: as above; details: P. falciparum in erythrocytes, SYBR Green DNA, 72 h; series mostly up to 12.8 µM
In short: as §1

[8] = tested on: DIV14; assay: as above; details: P. falciparum in erythrocytes, SYBR Green DNA, 72 h; series mostly up to 12.8 µM
In short: as §1

[9] = tested on: DIV17; assay: as above; details: P. falciparum in erythrocytes, SYBR Green DNA, 72 h; series mostly up to 12.8 µM
In short: as §1

[10] = tested on: ICS; assay: as above; details: P. falciparum in erythrocytes, SYBR Green DNA, 72 h; series mostly up to 12.8 µM
In short: as §1

[11] = tested on: TAB109; assay: as above; details: P. falciparum in erythrocytes, SYBR Green DNA, 72 h; series mostly up to 12.8 µM
In short: as §1

[12] = tested on: W2; assay: as above; details: P. falciparum in erythrocytes, SYBR Green DNA, 72 h; series mostly up to 12.8 µM
In short: as §1

[13] = tested on: CP266; assay: as above; details: P. falciparum in erythrocytes, SYBR Green DNA, 72 h; series mostly up to 28.7 µM
In short: as §1

[14] = S16 Schwann cell PMP22 intronic element beta-lactamase assay (AID 624044; calls by dose curve; further: nearly all actives have a fitted effect of over 15% in size); details: S16 rat Schwann cells, PMP22 element beta-lactamase FRET, 24 h; series mostly up to 17.1 µM
In short: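 Rat S16 Schwann cells with beta-Lac driven by a PMP22 intronic element, compound-treated 24 h at 37 °C. LiveBLAzer FRET B/G read: 460 nm normalized to potassium clavulanate vs DMSO; 535 nm FRET as viability; concentration-effect curves classified.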

Sequence of Muscarinic acetylcholine receptor M1 (Rattus norvegicus) (P08482 whole entry, looked up): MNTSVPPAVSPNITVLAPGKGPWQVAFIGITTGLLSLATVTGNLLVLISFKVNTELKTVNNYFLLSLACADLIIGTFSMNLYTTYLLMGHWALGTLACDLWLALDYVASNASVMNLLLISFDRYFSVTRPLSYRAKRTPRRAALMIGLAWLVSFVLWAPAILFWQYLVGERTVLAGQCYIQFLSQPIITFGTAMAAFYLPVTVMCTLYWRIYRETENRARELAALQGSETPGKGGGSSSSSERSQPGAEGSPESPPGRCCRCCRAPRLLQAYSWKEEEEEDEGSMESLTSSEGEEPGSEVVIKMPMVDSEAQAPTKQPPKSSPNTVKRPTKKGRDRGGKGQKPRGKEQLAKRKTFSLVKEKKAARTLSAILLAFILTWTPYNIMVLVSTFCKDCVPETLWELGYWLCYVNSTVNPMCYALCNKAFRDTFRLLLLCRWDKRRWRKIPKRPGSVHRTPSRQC
Sequence of Pyruvate kinase (Leishmania mexicana) (Q27686 2-499 E452W): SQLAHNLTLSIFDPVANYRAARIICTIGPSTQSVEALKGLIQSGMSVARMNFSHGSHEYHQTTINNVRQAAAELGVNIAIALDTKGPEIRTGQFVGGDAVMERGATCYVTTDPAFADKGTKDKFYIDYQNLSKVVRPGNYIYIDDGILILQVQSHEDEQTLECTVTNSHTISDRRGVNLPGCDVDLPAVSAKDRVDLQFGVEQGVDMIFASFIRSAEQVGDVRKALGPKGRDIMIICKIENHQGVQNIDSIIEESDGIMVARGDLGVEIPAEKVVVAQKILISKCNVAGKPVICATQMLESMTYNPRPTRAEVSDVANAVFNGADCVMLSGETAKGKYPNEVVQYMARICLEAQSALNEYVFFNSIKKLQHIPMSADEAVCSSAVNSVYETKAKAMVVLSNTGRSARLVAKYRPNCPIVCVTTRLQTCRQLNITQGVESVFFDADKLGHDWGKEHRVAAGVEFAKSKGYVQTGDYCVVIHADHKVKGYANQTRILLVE

Cc1cccc(C)c1OC[C@H](C)N
Potency [1]: 794 nM (active)
activation [2]: -2.33% and -23.1%

CN1C(=O)CC[C@@H]1c1cccnc1
Potency [1]: inactive
Potency [3]: inactive

NC(=O)c1cc[n+](CC2=C(C(=O)O)N3C(=O)[C@@H](NC(=O)[C@H](c4ccccc4)S(=O)(=O)[O-])[C@@H]3SC2)cc1
Potency [1]: inactive
Potency [3]: inactive
Potency [4]: 3160 nM (active)
Potency [5]: 178 nM (active)
Potency [6]: 6420 nM (active)
Potency [7]: 1780 nM (active)
Potency [8]: 721 nM (active)
Potency [9]: 572 nM (active)
Potency [10]: 355 nM (active)
Potency [11]: 1410 nM (active)
Potency [12]: 510 nM (active)

O=C(c1ccccc1)c1ccc2n1CC[C@H]2C(=O)O
Potency [5]: inactive
Potency [7]: inactive
Potency [8]: inactive
Potency [9]: inactive
Potency [10]: inactive
Potency [11]: inactive
Potency [12]: inactive

CCCN(CCC)C(=O)[C@@H](CCC(=O)O)NC(=O)c1ccccc1
Potency [5]: inactive
Potency [13]: inactive
Potency [8]: inactive
Potency [9]: inactive
Potency [10]: inactive
Potency [11]: inactive
Potency [12]: inactive

CC[C@]1(C)CC(=O)NC1=O
Potency [1]: inactive
outcome [14]: inactive
Potency [5]: inactive
Potency [13]: inactive
Potency [6]: inactive
Potency [8]: inactive
Potency [9]: inactive
Potency [10]: inactive
Potency [11]: inactive
Potency [12]: inactive

COc1ccccc1CN1CC[C@@]2(CCCN(C(=O)c3ccco3)C2)C1
activation [2]: 6.4%

C[C@@H]1COc2c(N3CCN(C)CC3)c(F)cc3c(=O)c(C(=O)O)cn1c23
Potency [5]: inactive
Potency [13]: inactive
Potency [6]: inactive
Potency [8]: inactive
Potency [9]: inactive
Potency [10]: inactive
Potency [11]: inactive

COc1cc(=O)n(C)c2c(OC[C@@H](O)C(C)(C)O)cccc12
Potency [3]: inactive

N[C@H](C(=O)N[C@@H]1C(=O)N2C(C(=O)O)=C(Cl)CS[C@@H]12)c1ccccc1
Potency [1]: inactive
Potency [3]: inactive

CC(=O)OCC1=C(C(=O)O)N2C(=O)[C@@H](NC(=O)CSc3ccncc3)[C@@H]2SC1
Potency [1]: inactive
Potency [3]: inactive
Potency [4]: 15800 nM (active)
Potency [5]: inactive
Potency [13]: inactive
Potency [6]: inactive
Potency [8]: inactive
Potency [9]: inactive
Potency [10]: inactive
Potency [11]: inactive
Potency [12]: inactive

COc1ccccc1OC[C@H](O)COC(N)=O
outcome [14]: inactive
Potency [5]: inactive
Potency [13]: inactive
Potency [6]: inactive
Potency [7]: inactive
Potency [8]: inactive
Potency [9]: inactive
Potency [10]: inactive
Potency [11]: inactive
Potency [12]: inactive

CC1(C)O[C@@H]2C[C@H]3[C@H]4C[C@H](F)C5=CC(=O)C=C[C@@]5(C)[C@@H]4[C@H](O)C[C@]3(C)[C@]2(C(=O)CO)O1
Potency [5]: inactive
Potency [13]: inactive
Potency [6]: inactive
Potency [7]: inactive
Potency [8]: inactive
Potency [9]: inactive
Potency [10]: inactive
Potency [11]: inactive
Potency [12]: inactive

OCCN1CCN(CC/C=C2\c3ccccc3Sc3ccc(C(F)(F)F)cc32)CC1
Potency [3]: 891 nM (active)

CC(C)COC[C@H](CN(Cc1ccccc1)c1ccccc1)N1CCCC1
Potency [3]: inactive

C[C@@H](C[N+](C)(C)C)OC(N)=O
Potency [1]: inactive
Potency [3]: inactive
